{
  "source": "PubChem BioAssay (Tox21)",
  "note": "Where “and” joins values, the source holds several entries; their conditions need not be identical. Equal values may be shown once. Records with an inconclusive call do not appear. Entries that show only a call come without a potency. Calls of active or inactive are those of the source. Calls come from the whole dose curve; as a rule, active = well fitted cell-killing curve with a large enough effect in the repeat runs; inconclusive = weak or mixed curves, or effect the other way; inactive = flat fitted curve, though single readings scatter. Potency is the fitted concentration of half-maximal effect.",
  "data": [
    {"test": "qHTS RealTime-Glo MT Cell Viability Assay in HEK293 cells - 8 hour (AID 1224887); note: nearly all actives have a fitted effect of over 50% in size", "conditions": "RealTime-Glo luminescence; series mostly up to 76.8 µM", "from_the_text": "U.S. Tox21 Program National Center for Advancing Translational Sciences [NCATS] NIH Chemical Genomics Center [NCGC] U.S. Environmental Protection Agency [EPA] National Institutes of Environmental Health Sciences [NIEHS] National Toxicology Program [NTP] U.S. Food and Drug Administration [FDA] Tox21 Assay Overview: Measure of cell viability is critical in the cell-base assay. Analysis of cell viability is necessary for the characterization of cell responses to cytotoxic drugs and environmental stress. A RealTime-Glo MT Cell Viability Assay to monitor cell viability in real time of continues cell culture during 40 hours of compound treatment was used to screen Tox21 10K library compounds in Hek293 cells. The RealTime-Glo MT Cell Viability Assay is a nonlytic, homogeneous, bioluminescent method to measure cell viability in real time using a simple, plate-based method. The assay involves adding NanoLuc luciferase and a cell-permeant prosubstrate to cells in culture. Viable cells reduce the proprietary prosubstrate to generate a substrate for NanoLuc luciferase. This substrate diffuses from cells into the surrounding culture medium, where it is rapidly used by the NanoLuc Enzyme to produce a luminescent signal. The signal correlates with the number of viable cells, making the assay well suited for cytotoxicity studies.\nTox21 Assay Protocol Summary: The mixture of Hek293 cell suspension and reagents were dispensed at 600cells/6 ul/well in 1536-well tissue culture treated black solid bottom plates using a Multidrop dispenser. After the assay plates were incubated at a 37 C/5% CO2 incubator for 5 hours, 23 nL of compounds dissolved in DMSO, positive and negative controls was transferred to the assay plate by a pintool work station. The plates were incubated at 37 C for 40 hours. The luminescence intensity were measured at 0h, 8h, 16h, 24h, 32h and 40h time points using ViewLux plate reader during compound treatment.", "values": [
      {"smiles": "COC(=O)C1(O)c2ccccc2-c2ccccc21", "Potency": "inactive"},
      {"smiles": "C=CCOCC1CO1", "note": "(stereo not given)", "Potency": "inactive"},
      {"smiles": "COc1ccc(C(=O)c2c(C)n(CCN3CCOCC3)c3ccccc23)cc1", "Potency": "inactive"},
      {"smiles": "Cc1nc(N(C)C)nc(OC(=O)N(C)C)c1C", "Potency": "inactive"},
      {"smiles": "CN1CC[C@]23c4c5ccc(O)c4O[C@H]2[C@@H](O)CC[C@H]3[C@H]1C5", "Potency": "inactive"},
      {"smiles": "C[C@H]1O[C@H](OC2[C@@H](O)[C@@H](O)C(O)[C@H](O)[C@H]2O)[C@@H](N)C[C@@H]1N=C(N)C(=O)O", "note": "(stereo not given in full)", "Potency": "inactive"},
      {"smiles": "O=C(CCl)CCl", "Potency": "inactive"},
      {"smiles": "O=[N+]([O-])/C=C/c1ccccc1", "Potency": "14 µM (active) and 15.5 µM (active)"},
      {"smiles": "CN1C(=O)CN=C(c2ccccc2)c2cc([N+](=O)[O-])ccc21", "Potency": "inactive"},
      {"smiles": "CNC(=O)Oc1cccc(N=CN(C)C)c1", "Potency": "inactive"},
      {"smiles": "Cc1cnc(C2=NC(C)(C(C)C)C(=O)N2)c(C(=O)O)c1", "note": "(stereo not given)", "Potency": "inactive"},
      {"smiles": "CCC[N+](CCC)(CCC)CCC", "Potency": "inactive"},
      {"smiles": "CC(C)c1ccc(OP(=O)(Oc2ccc(C(C)C)cc2)Oc2ccc(C(C)C)cc2)cc1", "Potency": "inactive"},
      {"smiles": "COP(=O)(OC)OC(Br)C(Cl)(Cl)Br", "note": "(stereo not given)", "Potency": "inactive"},
      {"smiles": "CC(C)CCCCCCCOC(=O)c1ccccc1C(=O)OCCCCCCCC(C)C", "Potency": "inactive"},
      {"smiles": "O=C1NC(=O)C(=O)C(=O)N1", "Potency": "inactive"},
      {"smiles": "O=CC=O", "Potency": "inactive"},
      {"smiles": "CCCN(CCOc1c(Cl)cc(Cl)cc1Cl)C(=O)n1ccnc1", "Potency": "44.6 µM (active) and 27.5 µM (active)"},
      {"smiles": "Nc1cc(Cl)cc(C(=O)O)c1Cl", "Potency": "inactive"},
      {"smiles": "CC(Oc1cccc(Cl)c1)C(=O)O", "note": "(stereo not given)", "Potency": "inactive"},
      {"smiles": "[Cl-].[Cl-].[Hg+2]", "Potency": "43.5 µM (active) and 3.47 µM (active)"},
      {"smiles": "CC(C)(c1ccccc1)c1cc(-n2nc3ccccc3n2)c(O)c(C(C)(C)c2ccccc2)c1", "Potency": "inactive"},
      {"smiles": "O=C(Cc1ccccc1)c1ccccc1", "Potency": "inactive"},
      {"smiles": "C[C@@H]1C[C@@H]([C@H](O)CC2CC(=O)NC(=O)C2)C(=O)[C@@H](C)C1", "Potency": "inactive"},
      {"smiles": "OCC1CO1", "note": "(stereo not given)", "Potency": "inactive"},
      {"smiles": "SCc1ccccc1", "Potency": "inactive"},
      {"smiles": "CCOC(=O)c1cn2nc(OP(=S)(OCC)OCC)cc2nc1C", "Potency": "17.4 µM (active)"},
      {"smiles": "Nc1cccc2ccccc12", "Potency": "inactive"},
      {"smiles": "O=C(Cc1ccccc1)OCCc1ccccc1", "Potency": "inactive"},
      {"smiles": "CCOP(=S)(S)OCC", "Potency": "inactive"},
      {"smiles": "C1CS1", "Potency": "inactive"},
      {"smiles": "CCCC[N+]1(C)[C@@H]2CC(OC(=O)[C@H](CO)c3ccccc3)C[C@H]1[C@@H]1O[C@@H]12", "note": "(stereo not given in full)", "Potency": "inactive"},
      {"smiles": "CC(CC(C(N)=O)(c1ccccc1)c1ccccc1)N(C)C", "note": "(stereo not given)", "Potency": "inactive"},
      {"smiles": "CC1(C)[C@H](C(=O)O[C@H](C#N)c2cccc(Oc3ccccc3)c2)[C@@H]1C=C(Br)Br", "Potency": "inactive"},
      {"smiles": "Cc1nc2ccccc2c(=O)n1-c1ccccc1Cl", "Potency": "24 µM (active)"},
      {"smiles": "O=C(N[C@H]1CN2CCC1CC2)c1ccc2c(c1)OCCO2", "Potency": "inactive"},
      {"smiles": "CCOP(=O)(O)C(N)=O", "Potency": "inactive"},
      {"smiles": "CC(O)CN1CCN(CC(=O)[O-])CCN(CC(=O)[O-])CCN(CC(=O)[O-])CC1.[Gd+3]", "note": "(stereo not given)", "Potency": "inactive"},
      {"smiles": "Cc1cccc(C)c1NC1=NCCCS1", "Potency": "inactive"},
      {"smiles": "C=CCc1ccc(OC(=O)Cc2ccccc2)c(OC)c1", "Potency": "inactive"}
    ]}
  ]
}
